Bioassay records: PubChem, National Center for Advancing Translational Sciences (NCATS)
Most compounds without a hit are left out; they make up all but 21% or so of the library.
CHX counter – Cycloheximide Counterscreen for Small Molecule Inhibitors of Shiga Toxin; cell reporter, cycloheximide protein synthesis inhibition counterscreen; max response, %; actives 12% (n = 300,000); in the data active = max response mostly above about 13%, no sharp cut-off; inactive = mostly below about 14%; also: read at 38.3 µM for the half of the compounds with a filed dose; 0% is about no effect
Pf growth 96h – Primary qHTS for delayed death inhibitors of the malarial parasite plastid, 96 hour incubation; P. falciparum luciferase reporter growth, 96 h; Potency, µM (series often up to 28.7 µM), for the others: top-dose activity change, negative = inhibition, actives largely listed as inhibitors; actives 6.9% (n = 320,000); AID 504834, 2011; also: potency is read from the fitted curve at half-maximal effect; % is scaled to controls: 0 for no effect and ±100 for the full control effect
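Compounds incubated with erythrocytes infected by luciferase-expressing P. falciparum (2% hematocrit, 0.05% parasitemia final) for 96 hours, 37 C in 5% CO2. Growth inhibition scored as decreased luciferase luminescence.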
HCV inh – qHTS Assay for Inhibitors of Hepatitis C Virus (HCV) | Huh7.5.1 HCVcc-Cre infection, luciferase reporter, 44 h | Potency, µM (titrated, usually from 41.8 µM), for the others: top-dose activity change, negative = inhibition, hits mostly inhibitors | AID 651820, 2012 | actives 3.4% (n = 340,000); also: potency is read from the fitted curve at half-maximal effect; % is scaled to controls: 0 for no effect and ±100 for the full control effect
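Infectious HCVcc-Cre (~0.5 moi) was added to cells just after compound, with cells seeded 4 h earlier at 1,000 per well. Luciferase activity after 44 h culture reported infection; substrate was incubated 15 min at room temperature before reading.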
Pf growth 48h – Primary qHTS for delayed death inhibitors of the malarial parasite plastid, 48 hour incubation; P. falciparum luciferase growth in erythrocytes, 48 h; Potency, µM (top dose mostly 28.7 µM), for inactives: top-dose activity change, negative = inhibition, actives largely listed as inhibitors; actives 5.9% (n = 310,000); also: potency is read from the fitted curve at half-maximal effect; % is scaled to controls: 0 for no effect and ±100 for the full control effect
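Read-out is firefly luciferase luminescence from an integrated reporter in P. falciparum, so falling signal marks reduced parasite growth. Infected erythrocytes were at 2% hematocrit and 0.1% parasitemia (final) in Albumax-supplemented RPMI 1640.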
AMA1 RON2 block – qHTS for Inhibitors of AMA1-RON; Towards Development of Antimalarial Drug Lead: Primary Screen; Plasmodium falciparum AMA1 (3D7) - RON2 peptide interaction; Potency, µM (titrated, usually from 58.2 µM), inactives show at the top dose activity change, negative = inhibition, usual class: inhibitors; actives 0.2% (n = 360,000); AID 720542, 2013; AlphaScreen AMA1-biotinylated RON2 peptide binding;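 also: potency is read from the fitted curve at half-maximal effect; 0% = vehicle wells and -100% = peptide control; nearly all actives have a fitted effect of over 45% in size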
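AMA1 (3D7) with his tag at 25 nM final met compounds first, then biotinylated RON2 peptide at 25 nM; detection used donor plus acceptor beads, 10 µg/mL apiece, read by AlphaScreen after 30 min at room temperature.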
Shiga inhibitor – A qHTS for Small Molecule Inhibitors of Shiga Toxin; Vero cells, Shiga toxin protein synthesis inhibition reporter; inhibition, % at 38.7 µM; AID 2315, 2010; actives 9.2% (n = 290,000); in the data active = inhibition mostly above about 28%, no sharp cut-off; inactive = mostly below about 43%; also: 0% is about no effect
Active calls of the source: *; i = inactive; ? = inconclusive; / = no result shown; [ ] = dose if it differs, or a comment. Unless noted, calls follow the shape of the dose curve; as a rule, active = well fitted curve in the direction sought with a large enough effect; inconclusive = small, poorly fitted or top-dose-only effect, or another doubt; inactive = no such curve, though single readings can be large; an effect the other way counts as inactive or inconclusive.

SMILES	CHX counter	Pf growth 96h	HCV inh	Pf growth 48h	AMA1 RON2 block	Shiga inhibitor
O=C(NCC1CCCO1)c1ccc2c(c1)OCO2 (stereo not drawn)	10	5%	15%	25%	5%	27
CCOc1ccc2nc3cc(N=Nc4ccc(N)nc4N)ccc3c(N)c2c1	/	/	11µM*	/	?	/
O=C(c1ccc(C(F)(F)F)cc1)C1CCCN(C(=O)CN2C(=O)CSC2=O)C1 (stereo not drawn)	25*	20%	-7%	35%	8%	53*
Cc1ccc(-c2csc(NC(=O)c3ccc([N+](=O)[O-])o3)n2)cc1	12	2.6µM*	14µM*	13µM*	-1%	19
COC(=O)CCC/C=C1/SCC(NC(=O)c2ccccc2)/C1=N/O (stereo not drawn)	-1	-6%	11%	27%	-13%	12
O=C(Nc1cccnc1Cl)c1cccs1	-1	1%	12%	24%	-11%	30
Cc1ccc(C(=O)NCC2CCCN2S(=O)(=O)c2ccc(C)cc2)cc1 (stereo not drawn)	/	10µM*	-20%	?	16%	/
COCCCNC(=O)c1cccn2c(=O)c3cc4ccccc4cc3nc12	69*	55%	-26%	69%	2%	84*
CC(=O)c1ccc(N2CCN(C(=O)c3cccs3)CC2)c(F)c1	16*	?	-4%	?	-3%	16
CC1CCN(Cc2cc(=O)oc3ccc(C(C)C)cc23)CC1	3	1.9µM*	?	3.3µM*	3%	3
CN(CC(=O)NCC(=O)Nc1ccc(F)c(F)c1F)C1CCS(=O)(=O)C1 (stereo not drawn)	/	14%	10%	-27%	71%	/
CC12CCC(=O)N1C(C(=O)Nc1ccc(SC(F)F)cc1)CS2 (stereo not drawn)	/	-10%	?	-18%	27%	/
S=c1[nH]nc(CSc2nc3ccccc3s2)o1	3	/	10%	27%	19%	-3
COc1ccc(N2CCN(C(=O)c3oc4ccccc4c3C)CC2)cc1	13	4%	?	-1%	14µM*	-5
C=CCc1ccccc1OCCSc1nc2ccc([N+](=O)[O-])cc2s1	-2	30%	6%	4%	-9%[11.6 µM]	1
CCC(=O)N1CCCC(C(=O)Nc2ccc3cn[nH]c3c2)CC1 (stereo not drawn)	/	/	/	/	-7%	/
CC(C)n1cc(CNC(=O)C2CCC(=O)N(Cc3ccccc3F)C2)cn1 (stereo not drawn)	2	-19%	4%	2%	-10%	-1
COc1ccc(S(=O)(=O)NCCN2CCNC2=O)cc1OC	-4	19%	7%	12%	-8%	-5
COc1cc(NC(=O)c2ccccc2)cc(OC)c1	30*	/	?	i	4%	48
Nc1ccn([C@@H]2O[C@H](C(=O)N[C@H]3c4ccccc4C[C@H]3O)[C@@H](O)[C@H]2O)c(=O)n1	/	/	/	/	2%	/
CCOc1cc(CNCc2ccncc2)cc(Cl)c1OC	-1	29%	16%	6%	-4%	-7
CCCCCOc1ccc(NC(=O)C(=O)NCCCn2ccnc2)cc1	-2	/	?	-11%	-5%	-24
Cc1cc2oc(=O)cc(-c3ccccc3)c2c(C)c1-c1ccc(C#N)cc1	11	/	?	/	-4%	i
COc1c(C)cccc1C(=O)Nc1ccc(N2CCN(S(C)(=O)=O)CC2)cc1	35*	9%	7%	163%	-4%	96*
O=C(NCc1ccc2c(c1)OCO2)c1nc(Cn2cc(Br)cn2)no1	12	9%	-7%	2%	-11%	-8
